Test results: PubChem BioAssay (EPA / NIEHS)
“And” between values parts separate entries of the source, which are not always exact repeats. Equal values may be shown once. Results filed as inconclusive are left out. Some structures have more than one record in an assay (separate samples or runs), and their calls can disagree. The source made the active and inactive calls. Rule for the calls: active = hit-call score of the fitted dose curve at least 0.9, where 1 is the maximum; inconclusive = response in the unintended direction; inactive = score below 0.9.

Legend:
[1] = ACEA_AR_agonist_AUC_viability: ACEA Biosciences xCELLigence Real-Time Cell Analysis on Androgen Receptor Agonism for Viability (AID 2283775);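 for AC50: viability read 80 hours after compound addition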
Outline: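 Read-out is area under the impedance curve at 80 h post-dose in 22Rv1 cells, with DMSO as baseline and signal loss taken as reduced viability. Compounds ran in duplicate from 100 uM final.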

[2] = ACEA_AR_antagonist_AUC_viability: ACEA Biosciences xCELLigence Real-Time Cell Analysis on Androgen Receptor Antagonism for Viability (AID 2283776);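 note: area under impedance growth curve at 80 h after dosing as viability; hits lower the growth signal relative to DMSO meaning cytotoxicity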
Outline: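 22Rv1 human prostate cancer cells were seeded on electrode plates, monitored overnight, then exposed to eight 1:4 dilutions from 100 uM final. Impedance-based growth kinetics at 80 h gave an AUC viability endpoint normalized to DMSO.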

[3] = ACEA_ER_AUC_viability: ACEA Biosciences xCELLigence Real-Time Cell Analysis on Estrogen Receptor Agonism for Viability (AID 2283782);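 note: continuous compound exposure with impedance area under curve over 80 h; hit means loss of impedance signal meaning reduced cell growth or viability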
Outline: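 T-47D human breast cells in phenol red-free RPMI1640 with 10% charcoal-stripped FBS were dosed with an 8-point 1:4 dilution series from 100 uM top final concentration, in duplicate. Impedance-based growth was followed for 80 h; AUC analysed versus DMSO.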

[4] = target: zebrafish Estrogen Receptor (ESR1), esr1 (gene 259252) (UniProt P57717); assay: ATG_zfER1_XSP1: Attagene TRANS-FACTORIAL Multi-Species (XSP1) HepG2 Assay for zebrafish Estrogen Receptor (ESR1) (AID 2283772)
Outline: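 Readout: fluorescent reporter mRNA, RT-PCR plus FAM labelling, HpaI digest, capillary electrophoresis; gain-of-signal fit vs DMSO. HepG2, transient multi-reporter TRANS (NR-GAL4 chimera), 24 h chemical exposure, 3 nM 6-alpha-fluorotestosterone co-added.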

[5] = tested on: zebrafish Estrogen Receptor (ESR2B), gene 317733; assay: ATG_zfER2b_XSP1: Attagene TRANS-FACTORIAL Multi-Species (XSP1) HepG2 Assay for zebrafish Estrogen Receptor (ESR2B) (AID 2283773)
Outline: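 HepG2 cells transiently transfected with multiple GAL4-UAS reporter units expressing chimeric zebrafish ER2b-Gal4; 24 h chemical exposure with 3 nM 6-alpha-fluorotestosterone present. Reporter mRNA measured by RT-PCR and capillary electrophoresis; gain of signal fitted versus DMSO.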

[6] = tested on: frog Estrogen Receptor (ESR2), gene 100174814; assay: ATG_frER2_XSP1: Attagene TRANS-FACTORIAL Multi-Species (XSP1) HepG2 Assay for frog Estrogen Receptor (ESR2) (AID 2283774)
Outline: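 HepG2 cells transiently transfected with GAL4-UAS multiplexed reporter units expressing chimeric NR-Gal4 proteins; reporter mRNA measured 24 h after dosing by RT-PCR, FAM labeling, HpaI digestion and capillary electrophoresis. Gain-of-signal relative to DMSO; 3 nM 6-alpha-fluorotestosterone present.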

[7] = tested on: frog Estrogen Receptor (ESR1), gene 398734; assay: ATG_frER1_XSP1: Attagene TRANS-FACTORIAL Multi-Species (XSP1) HepG2 Assay for frog Estrogen Receptor (ESR1) (AID 2283777)
Outline: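 Read-out: fluorescent reporter mRNA via RT-PCR, HpaI digestion and capillary electrophoresis, after 24 h chemical exposure of transiently transfected human HepG2 cells expressing exogenous NR-Gal4 chimeras. DMSO served as baseline for positive-direction fitting.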

[8] = tested on: zebrafish Estrogen Receptor (ESR2A), gene 317734; assay: ATG_zfER2a_XSP1: Attagene TRANS-FACTORIAL Multi-Species (XSP1) HepG2 Assay for zebrafish Estrogen Receptor (ESR2A) (AID 2283778)
Outline: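 HepG2 cells transiently transfected with multiplexed GAL4-UAS reporter units and chimeric NR-GAL4 receptors; 24 h compound exposure with 3 nM 6-alpha-fluorotestosterone present. Reporter mRNA quantified by RT-PCR and capillary electrophoresis, gain-of-signal fitted relative to DMSO.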

[9] = target: chicken Estrogen Receptor (ESR1), ESR1 (gene 396099) (UniProt P06212); assay: ATG_chERa_XSP1: Attagene TRANS-FACTORIAL Multi-Species (XSP1) HepG2 Assay for chicken Estrogen Receptor (ESR1) (AID 2283779)
Outline: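 HepG2 cells transiently transfected with multiplexed GAL4-UAS reporter units expressing chimeric NR-Gal4 proteins; 3 nM 6-alpha-fluorotestosterone present. Reporter mRNA measured 24 h after dosing by RT-PCR, FAM labelling, HpaI digest and capillary electrophoresis; gain of signal versus DMSO.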

[10] = tested on: turtle Estrogen Receptor (ESR1), gene 101933533; assay: ATG_trERa_XSP1: Attagene TRANS-FACTORIAL Multi-Species (XSP1) HepG2 Assay for turtle Estrogen Receptor (ESR1) (AID 2283781)
Outline: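 HepG2 cells transiently transfected with GAL4-UAS reporter units and chimeric NR-Gal4 constructs, dosed for 24 h with 3 nM 6-alpha-fluorotestosterone present. Reporter mRNA was quantified by RT-PCR, fluorescent labelling and capillary electrophoresis, with gain of signal fitted relative to DMSO.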

AR (gene 367) [11] = target: AR (gene 367) (UniProt P10275); assay: ACEA_AR_agonist_80hr: ACEA Biosciences xCELLigence Real-Time Cell Analysis on Androgen Receptor Agonism for Proliferation (AID 2283783);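 note: hits increase impedance growth signal above DMSO baseline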
Outline: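 22Rv1 human prostate cancer cells were seeded after preconditioning in assay medium and monitored overnight, then dosed in an eight-point 1:4 dilution series from 100 uM (≤0.5% DMSO). Impedance-based growth was read at 80 h, gain-of-signal versus DMSO.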

[12] = STM_H9_NormalizedViability: Cytotoxicity Assessment at 120 hours in the Stemina devTOX quickPredict H9 human embryonic stem cell (hESC)-based Assay (AID 2283784)
Outline: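 Chemicals are tested blinded on H9 human embryonic stem cells in the pluripotent state, with medium exchanged daily. After background correction, fluorescence from CellTiter-Fluor is scaled against 0.1% DMSO wells, and decreases are scored.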

AR (gene 367) [13] = target: AR (gene 367) (UniProt P10275); assay: ACEA_AR_antagonist_80hr: ACEA Biosciences xCELLigence Real-Time Cell Analysis on Androgen Receptor Antagonism for Proliferation (AID 2283787);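 note: hits lower the impedance growth signal relative to DMSO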
Outline: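 Impedance readout (RT-CES), 80 h post-dose; loss-of-signal vs DMSO baseline. 22Rv1 cells in assay medium. Compounds: 8-pt 1:4 series, max 100 uM final, up to 0.5% DMSO; n = 2.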

[14] = target: Estrogen receptor beta (Homo sapiens) (UniProt Q92731); assay: ATG_hERb_XSP1: Attagene TRANS-FACTORIAL Multi-Species (XSP1) HepG2 Assay for human Estrogen Receptor (ESR2) (AID 2283788)
Outline: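 Read-out: reporter mRNA induction by RT-PCR, HpaI digestion and capillary electrophoresis fluorescence, fitted in positive direction relative to DMSO baseline. Human liver HepG2 cells expressing ERβ-Gal4 fusion, dosed 24 h, medium containing 3 nM 6-alpha-fluorotestosterone.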

[15] = ATG_M_06_XSP1: Attagene TRANS-FACTORIAL Multi-Species (XSP1) HepG2 Assay for M06 Transcription Factor (Internal Marker) (AID 2283790)
Outline: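 Transfected HepG2 multi-reporter system treated 24 h in the presence of 3 nM 6-alpha-fluorotestosterone. The M06 internal marker transcript was quantified by RT-PCR with capillary electrophoresis as a background control, and gain of signal was scored versus DMSO.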

[16] = ATG_M_61_XSP1: Attagene TRANS-FACTORIAL Multi-Species (XSP1) HepG2 Assay for M61 Transcription Factor (Internal Marker) (AID 2283797)
Outline: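 HepG2 cells transiently transfected with multiplexed GAL4-driven reporter units, dosed 24 h with 3 nM 6-alpha-fluorotestosterone present. Reporter mRNA quantified by RT-PCR, 6-FAM labelling, HpaI digestion and capillary electrophoresis; internal-marker background control, gain of signal versus DMSO.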

[17] = target: Estrogen receptor (Homo sapiens) (UniProt P03372); assay: ATG_hERa_XSP1: Attagene TRANS-FACTORIAL Multi-Species (XSP1) HepG2 Assay for human Estrogen Receptor (ESR1) (AID 2283780)
Outline: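 HepG2 cells transiently transfected with GAL4-UAS reporter units and chimeric NR-Gal4 constructs; 24 h after dosing, reporter mRNA quantified by RT-PCR and capillary electrophoresis. Medium contained 3 nM 6-alpha-fluorotestosterone; activity fitted as gain-of-signal versus DMSO.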

[18] = target: GAL4 Transcription Factor (Internal Marker), GAL4 (gene 855828) (UniProt P04386); assay: ATG_GAL4_XSP1: Attagene TRANS-FACTORIAL Multi-Species (XSP1) HepG2 Assay for GAL4 Transcription Factor (Internal Marker) (AID 2283789)
Outline: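 HepG2 cells transiently transfected with multiplexed GAL4-UAS reporter units were exposed for 24 h with 3 nM 6-alpha-fluorotestosterone present. Reporter mRNA was quantified by RT-PCR, FAM labelling, HpaI digestion and capillary electrophoresis; background-control readout, gain-of-signal versus DMSO.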

[19] = tested on: zebrafish Androgen Receptor (AR), gene 100005148; assay: ATG_zfAR_XSP1: Attagene TRANS-FACTORIAL Multi-Species (XSP1) HepG2 Assay for zebrafish Androgen Receptor (AR) (AID 2283771)
Outline: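 HepG2 cells were transiently transfected with a zebrafish AR-GAL4 reporter system and partially stimulated with 3 nM 6-alpha-fluorotestosterone. Reporter mRNA was measured after 24 h dosing by RT-PCR with capillary electrophoresis, and gain-of-signal was fitted relative to DMSO.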

[20] = tested on: turtle Androgen Receptor (AR), gene 101947425; assay: ATG_trAR_XSP1: Attagene TRANS-FACTORIAL Multi-Species (XSP1) HepG2 Assay for turtle Androgen Receptor (AR) (AID 2283786)
Outline: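 HepG2 cells transiently transfected with a turtle AR–GAL4 chimera and GAL4-UAS reporter, co-treated with 3 nM 6-alpha-fluorotestosterone for partial stimulation. Reporter mRNA is quantified at 24 h by RT-PCR and capillary electrophoresis, gain-of-signal versus DMSO.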

Measured: AC50

Sequence of Estrogen receptor beta (Homo sapiens) (Q92731 whole entry, looked up, the tested form may be a part): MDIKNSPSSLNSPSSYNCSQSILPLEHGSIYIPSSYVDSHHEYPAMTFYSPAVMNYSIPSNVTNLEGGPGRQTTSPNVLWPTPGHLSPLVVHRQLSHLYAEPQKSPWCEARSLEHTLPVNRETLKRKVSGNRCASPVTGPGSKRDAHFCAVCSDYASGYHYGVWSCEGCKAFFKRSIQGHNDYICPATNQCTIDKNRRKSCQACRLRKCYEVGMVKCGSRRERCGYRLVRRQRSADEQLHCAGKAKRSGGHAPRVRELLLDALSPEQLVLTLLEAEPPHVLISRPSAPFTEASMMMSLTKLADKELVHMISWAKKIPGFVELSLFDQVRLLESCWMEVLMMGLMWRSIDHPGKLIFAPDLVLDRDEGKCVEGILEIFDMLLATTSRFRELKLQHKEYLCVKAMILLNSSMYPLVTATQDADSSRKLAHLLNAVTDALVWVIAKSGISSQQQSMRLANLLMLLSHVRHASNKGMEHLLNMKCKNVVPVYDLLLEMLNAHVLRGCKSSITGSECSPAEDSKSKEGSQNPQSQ
Sequence of chicken Estrogen Receptor (ESR1), ESR1 (gene 396099) (P06212 whole entry, looked up, the tested form may be a part): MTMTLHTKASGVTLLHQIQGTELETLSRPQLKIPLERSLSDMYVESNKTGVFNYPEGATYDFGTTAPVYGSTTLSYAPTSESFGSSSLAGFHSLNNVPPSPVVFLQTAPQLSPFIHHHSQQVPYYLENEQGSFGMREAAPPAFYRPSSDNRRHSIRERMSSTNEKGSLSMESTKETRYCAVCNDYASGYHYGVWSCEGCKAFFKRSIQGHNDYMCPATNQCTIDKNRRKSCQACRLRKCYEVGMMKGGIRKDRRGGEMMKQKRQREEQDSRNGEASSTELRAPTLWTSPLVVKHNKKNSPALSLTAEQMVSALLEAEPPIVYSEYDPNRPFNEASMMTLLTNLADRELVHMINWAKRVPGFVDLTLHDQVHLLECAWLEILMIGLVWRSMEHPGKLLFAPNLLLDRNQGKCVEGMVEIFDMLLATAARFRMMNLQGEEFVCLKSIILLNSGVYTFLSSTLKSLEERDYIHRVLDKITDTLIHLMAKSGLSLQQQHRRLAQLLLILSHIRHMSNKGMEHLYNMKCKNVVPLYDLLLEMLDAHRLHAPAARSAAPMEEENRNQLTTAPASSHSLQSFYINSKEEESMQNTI
Sequence of GAL4 Transcription Factor (Internal Marker), GAL4 (gene 855828) (P04386 whole entry, looked up, the tested form may be a part): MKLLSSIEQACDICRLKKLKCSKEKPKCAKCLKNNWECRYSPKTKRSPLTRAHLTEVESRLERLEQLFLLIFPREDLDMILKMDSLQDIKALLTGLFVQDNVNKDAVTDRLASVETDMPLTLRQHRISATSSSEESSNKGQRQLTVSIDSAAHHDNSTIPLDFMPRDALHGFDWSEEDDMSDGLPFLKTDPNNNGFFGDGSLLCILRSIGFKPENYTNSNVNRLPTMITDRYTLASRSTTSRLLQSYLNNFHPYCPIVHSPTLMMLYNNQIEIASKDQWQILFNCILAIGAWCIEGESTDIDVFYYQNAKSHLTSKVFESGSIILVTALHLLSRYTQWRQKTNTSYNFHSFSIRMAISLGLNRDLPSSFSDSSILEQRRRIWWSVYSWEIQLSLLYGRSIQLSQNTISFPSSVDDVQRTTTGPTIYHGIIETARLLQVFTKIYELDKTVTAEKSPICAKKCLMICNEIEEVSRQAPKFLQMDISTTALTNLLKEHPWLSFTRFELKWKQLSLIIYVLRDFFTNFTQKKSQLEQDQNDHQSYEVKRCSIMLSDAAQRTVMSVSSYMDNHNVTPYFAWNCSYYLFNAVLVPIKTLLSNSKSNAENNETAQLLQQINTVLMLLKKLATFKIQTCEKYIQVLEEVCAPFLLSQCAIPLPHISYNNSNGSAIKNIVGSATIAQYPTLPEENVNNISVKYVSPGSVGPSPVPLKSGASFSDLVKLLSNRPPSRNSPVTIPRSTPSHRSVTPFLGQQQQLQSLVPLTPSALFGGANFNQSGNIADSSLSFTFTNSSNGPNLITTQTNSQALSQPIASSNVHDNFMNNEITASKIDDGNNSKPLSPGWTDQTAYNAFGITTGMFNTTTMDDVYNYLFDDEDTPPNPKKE
Sequence of AR (gene 367) (P10275 whole entry, looked up): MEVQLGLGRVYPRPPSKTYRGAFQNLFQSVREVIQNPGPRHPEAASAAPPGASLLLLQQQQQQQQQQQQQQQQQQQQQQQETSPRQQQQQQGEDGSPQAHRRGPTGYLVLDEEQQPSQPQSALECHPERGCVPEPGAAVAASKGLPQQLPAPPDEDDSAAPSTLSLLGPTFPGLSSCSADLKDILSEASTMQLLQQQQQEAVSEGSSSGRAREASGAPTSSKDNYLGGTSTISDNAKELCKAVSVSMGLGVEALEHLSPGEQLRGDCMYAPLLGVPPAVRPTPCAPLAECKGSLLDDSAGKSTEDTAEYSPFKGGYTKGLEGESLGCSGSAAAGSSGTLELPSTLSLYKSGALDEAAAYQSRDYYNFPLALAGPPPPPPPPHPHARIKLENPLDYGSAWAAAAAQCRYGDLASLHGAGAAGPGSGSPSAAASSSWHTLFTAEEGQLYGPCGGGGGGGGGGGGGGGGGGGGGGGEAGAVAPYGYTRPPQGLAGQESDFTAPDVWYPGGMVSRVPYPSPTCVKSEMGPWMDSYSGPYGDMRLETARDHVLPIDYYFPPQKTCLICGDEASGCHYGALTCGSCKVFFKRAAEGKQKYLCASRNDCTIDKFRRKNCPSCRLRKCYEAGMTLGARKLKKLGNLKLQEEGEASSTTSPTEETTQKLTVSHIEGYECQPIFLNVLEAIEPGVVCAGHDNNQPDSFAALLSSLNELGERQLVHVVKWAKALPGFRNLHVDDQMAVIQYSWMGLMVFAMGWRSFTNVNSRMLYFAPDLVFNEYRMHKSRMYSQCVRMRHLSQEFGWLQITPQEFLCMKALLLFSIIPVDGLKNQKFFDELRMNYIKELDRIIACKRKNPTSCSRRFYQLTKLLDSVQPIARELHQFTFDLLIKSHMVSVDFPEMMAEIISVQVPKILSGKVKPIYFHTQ
Sequence of Estrogen receptor (Homo sapiens) (P03372 whole entry, looked up, the tested form may be a part): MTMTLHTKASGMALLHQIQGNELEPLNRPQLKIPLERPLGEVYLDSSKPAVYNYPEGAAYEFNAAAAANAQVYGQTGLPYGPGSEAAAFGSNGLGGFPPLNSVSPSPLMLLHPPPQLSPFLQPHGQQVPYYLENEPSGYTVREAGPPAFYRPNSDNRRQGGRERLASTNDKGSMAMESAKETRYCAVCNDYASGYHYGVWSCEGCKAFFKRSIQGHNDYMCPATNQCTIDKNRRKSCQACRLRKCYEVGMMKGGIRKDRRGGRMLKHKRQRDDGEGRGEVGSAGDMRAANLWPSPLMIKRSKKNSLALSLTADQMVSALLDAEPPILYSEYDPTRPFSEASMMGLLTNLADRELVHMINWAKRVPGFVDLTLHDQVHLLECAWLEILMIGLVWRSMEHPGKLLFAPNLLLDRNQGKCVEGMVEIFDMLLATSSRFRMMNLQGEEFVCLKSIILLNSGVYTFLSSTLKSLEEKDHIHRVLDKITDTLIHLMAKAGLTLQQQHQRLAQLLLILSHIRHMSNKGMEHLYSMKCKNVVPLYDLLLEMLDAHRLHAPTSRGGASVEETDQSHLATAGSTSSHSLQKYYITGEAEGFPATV
Sequence of zebrafish Estrogen Receptor (ESR1), esr1 (gene 259252) (P57717 whole entry, looked up, the tested form may be a part): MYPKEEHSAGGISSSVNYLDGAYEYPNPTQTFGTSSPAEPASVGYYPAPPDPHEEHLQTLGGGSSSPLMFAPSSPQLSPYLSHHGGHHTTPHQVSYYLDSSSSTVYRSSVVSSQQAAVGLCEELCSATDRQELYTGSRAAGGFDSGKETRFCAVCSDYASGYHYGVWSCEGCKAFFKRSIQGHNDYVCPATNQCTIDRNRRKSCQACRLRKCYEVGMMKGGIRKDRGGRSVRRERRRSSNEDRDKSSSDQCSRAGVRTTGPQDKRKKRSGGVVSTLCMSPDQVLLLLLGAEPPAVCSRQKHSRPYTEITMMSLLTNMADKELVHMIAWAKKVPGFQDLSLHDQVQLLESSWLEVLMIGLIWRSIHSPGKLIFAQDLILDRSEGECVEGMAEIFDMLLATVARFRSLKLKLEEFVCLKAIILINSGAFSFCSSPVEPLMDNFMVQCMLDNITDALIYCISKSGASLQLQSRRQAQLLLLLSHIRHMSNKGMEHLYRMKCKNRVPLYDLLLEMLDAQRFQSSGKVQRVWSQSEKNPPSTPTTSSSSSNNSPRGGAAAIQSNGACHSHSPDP

O=C1c2ccccc2C(=O)N1SC(Cl)(Cl)Cl
active: [1] 8.53 µM | [2] 19.2 µM
inactive: [3]

CCc1ccc(C(=O)NN(C(=O)c2cc(C)cc(C)c2)C(C)(C)C)cc1
active: [1] 50 µM | [2] 50 µM
inactive: [3]

O=C(O)COc1ccc(Cl)cc1Cl
inactive: [1] | [2] | [3]

CNC(=O)Oc1cccc(N=CN(C)C)c1
active: [3] 50.5 µM
inactive: [1] | [2]

Oc1ccc(Cl)cc1Cc1ccccc1
active: [5] 3.36 µM | [6] 2.69 µM | [1] 18.2 µM | [2] 13.8 µM | [7] 2.63 µM | [10] 2.74 µM | [3] 18.3 µM [middle of 9 runs] | AR (gene 367) [13] 11.2 µM
not listed: [17] | [18] | [19] | [20]
inactive: all other assays above

ClC1C(Cl)C(Cl)C(Cl)C(Cl)C1Cl (stereo not drawn)
inactive: [1] | [2] | [3]
active: [2] 37.8 µM | [3] 60.1 µM

COc1nn(CSP(=S)(OC)OC)c(=O)s1
active: [1] 78.7 µM | [2] 92.6 µM
inactive: [3]

CN1CSC(=S)N(C)C1
active: [1] 50 µM | [2] 31.5 µM | [3] 39.7 µM

COP(=S)(OC)Oc1ccc(SC)c(C)c1
inactive: [4] | [1] | [3] | [18] | [15] | [16]
active: [5] 66.9 µM | [6] 11.8 µM | [2] 33.5 µM | [7] 5.04 µM | [8] 45.9 µM | [9] 25.6 µM | [17] 26.5 µM | [10] 26.6 µM | [14] 22.2 µM

CCOCN(C(=O)CCl)c1c(C)cccc1CC
inactive: [9] | [17] | [12] | [18]
active: [5] 29.5 µM | [6] 77.1 µM | [1] 50 µM | [2] 40.9 µM | [3] 79.5 µM

CCN(CC)C(=O)SCc1ccc(Cl)cc1
active: [1] 62.2 µM | [2] 65.8 µM | [3] 75.9 µM

Oc1cc(Cl)ccc1Oc1ccc(Cl)cc1Cl
active: [6] 7.05 µM | [1] 17.3 µM | [2] 12.9 µM | [8] 4.96 µM | [10] 5.85 µM | [3] 21.9 µM [middle of 6 runs] | [12] 88.2 µM
not listed: [5] | AR (gene 367) [11] | AR (gene 367) [13] | [17] | [20]
inactive: all other assays above

O=S(=O)(O)C(F)(F)C(F)(F)C(F)(F)C(F)(F)C(F)(F)C(F)(F)C(F)(F)C(F)(F)F
active: [6] 49.8 µM | [1] 50 µM | [2] 31.4 µM and 67.5 µM | [7] 84 µM | [3] 80 µM | [20] 130 µM
inactive: [5] | [1] | [3] | [12]

CC(C)OC(=O)Nc1cccc(Cl)c1
active: [1] 86.1 µM | [2] 50 µM | [3] 79.6 µM

N#CN
inactive: [1] | [2] | [3]

CCCN(CCC)c1c([N+](=O)[O-])cc(C(F)(F)F)cc1[N+](=O)[O-]
active: [5] 44.3 µM | [6] 33.1 µM | [1] 80.7 µM | [2] 50 µM | [7] 7.74 µM | [9] 27.2 µM | [10] 27.9 µM | AR (gene 367) [13] 62.7 µM
inactive: [4] | [17] | AR (gene 367) [11] | [15] | [16]

CC[C@H](C)[C@H]1O[C@]2(C=C[C@@H]1C)C[C@@H]1C[C@@H](C/C=C(\C)[C@@H](O[C@H]3C[C@H](OC)[C@@H](O[C@H]4C[C@H](OC)[C@@H](O)[C@H](C)O4)[C@H](C)O3)[C@@H](C)/C=C/C=C3\CO[C@@H]4[C@H](O)C(C)=C[C@@H](C(=O)O1)[C@]34O)O2 (tested in a mixture with another compound)
active: [1] 4.08 µM | [2] 4.93 µM | [3] 6.89 µM
